# In PubChem BioAssay (NCATS):
# Several values for one entry are separate records, joined by “and”; a condition that tells them apart may be missing. Equal entries are not always repeated. A number with no mark means an inactive call. Inconclusive results are not listed. A call without a number means that no potency is given here. Activity calls are given as the source filed them. Unless noted, calls follow the shape of the dose curve; as a rule, active = well fitted curve in the direction sought with a large enough effect; inconclusive = small, poorly fitted or top-dose-only effect, or another doubt; inactive = no such curve, though single readings can be large; an effect the other way counts as inactive or inconclusive. Peptide text beside a SMILES is read from it.
# Experiments:
# [1] = biological target: 3',5'-cyclic-AMP phosphodiesterase 4B (Homo sapiens) (UniProt Q07343); experiment: qHTS Assay for Inhibitors of PDE-IV (AID 607; active = well fitted activation curve with a large enough effect in the main read-out, with a control signal flat, not every such curve was filed as active)
# In short: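 ACTOne HEK293 cells carry a modified cAMP-gated CNG channel and express endogenous PDE4; plated 1000 cells/well, compounds up to 22.9 uM final. Membrane-potential dye fluorescence (ex 535/em 590) was read; parental cells received 10 uM forskolin + 100 uM RO 20-1724.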
# [2] = Cellular Toxicity (caspase-3) Jurkat (AID 655); conditions: Jurkat caspase-3 activation, luminescence; caspase-3 activation: at 92.2 µM (top of the series), DMSO = 0%, tamoxifen = 100%;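 also: cells exposed to compound for 16 h at 37 °C before reading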; also: potency is read from the fitted curve at half-maximal effect
# In short: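 Luminescent Caspase-Glo 3/7 read-out (20 min, room temperature) after 16 h compound treatment at 37 C of 5000 Jurkat cells per well. AC50 derived by Hill-equation fitting, scaled between DMSO basal and 100 uM tamoxifen stimulation.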
# [3] = Cellular Toxicity (caspase-3) HUV-EC-C (AID 656)
# In short: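 Luminescent Caspase-Glo 3/7 readout after 16 h, 37 °C compound exposure of HUV-EC-C endothelial cells, 1000 per well, complete medium. AC50 derived by Hill fitting, with DMSO as baseline and 100 uM tamoxifen as full activation.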
# [4] = Cellular Toxicity (caspase-3) SHSY5Y (AID 657)
# In short: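 Luminescent Caspase-Glo 3/7 read-out, 1 hr room temperature, follows 16 hours of compound treatment of SH-SY5Y cells at 37 °C. Normalization: DMSO basal, 10 uM staurosporine as 100%; AC50 values from Hill-equation concentration-response fits.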
# [5] = Cellular Toxicity (caspase-3) Mesangial (AID 660);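 also: combined caspase 3 and 7 activity read by Caspase-Glo luminescence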
# In short: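 Concentration-response qHTS: compound-induced rise in caspase 3/7 luminescence in human mesangial cells after 16 h, normalized to DMSO and 100 uM tamoxifen controls.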
# [6] = Cellular Toxicity (caspase-3) Hek293 (AID 664);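 also: cells exposed to compound for 16 h at 37 °C before readout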
# In short: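 Activation of caspase-3/7 is measured as increased luminescence from cleaved peptide-aminoluciferin substrate in HEK293 cells treated 16 hours at 37 °C. AC50 values come from Hill-equation fits of concentration-response data.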
# [7] = Cellular Toxicity (caspase-3) N2a (AID 665);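 also: compound exposure lasted 16 h at 37 °C before readout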
# In short: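 Plated mouse neuroblastoma N2a cells received titrated compounds for 16 h in complete medium. Caspase activity was then detected with a peptide-aminoluciferin luminescent reagent.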
# [8] = Cellular Toxicity (caspase-3) NIH 3T3 (AID 666);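 also: caspase signal read after 16 h compound exposure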
# In short: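 Concentration-response qHTS in NIH 3T3 mouse fibroblasts scores caspase-3/7 activation as rising luminescence after 16 hr compound exposure. Signals are scaled between DMSO-only and 100 uM tamoxifen.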
# [9] = Cellular Toxicity (caspase-3) Renal Proximal Tubule (AID 667);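 also: cells exposed to compound for 16 hours at 37 °C before detection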
# In short: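 Caspase 3/7 activation measured by luminescent aminoluciferin release in primary rat proximal tubule cells after 16 hr compound exposure at 37 °C. AC50 from Hill-fitted concentration-response, scaled between DMSO and 10 uM staurosporine.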
# [10] = biological target: Cytochrome P450 3A4 (Homo sapiens) (UniProt P08684); experiment: qHTS Assay for Inhibitors and Substrates of Cytochrome P450 3A4 (AID 884); also: nearly all actives have a fitted effect of over 50% in size; also: potency is read from the fitted curve at half-maximal effect
# In short: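 20 nM human CYP3A4 with 25 uM Luciferin-PPXE (at KM) in 200 mM KPO4, preincubated 10 min with compound; NADPH regeneration started a 60 min RT reaction. Luciferin detected by luminescence, normalized to 57 uM ketoconazole as full inhibition.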
# [11] = biological target: Cytochrome P450 3A4 (Homo sapiens) (UniProt P08684); experiment: qHTS Assay for Activators of Cytochrome P450 3A4 (AID 885); also: nearly all actives have a fitted effect of over 65% in size
# In short: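 20nM CYP3A4 + 25uM Luciferin-PPXE (=KM), 200mM KPO4; cpd 10 min RT; NADPH regen, 60 min RT; stop w/ detection buffer, 20 min; luminescence. Normalized to 57 uM ketoconazole.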
# [12] = Cellular Toxicity (caspase-3) HepG2 (AID 654);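 also: cells exposed to compound for 16 hours before reading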
# In short: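 qHTS, HepG2, 1500 cells/well, complete medium; cpd 16 h 37 °C; Caspase-Glo 3/7, 20 min RT; lum. Norm: DMSO vs 100 uM tamoxifen; AC50 Hill fit.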
# [13] = Cellular Toxicity (caspase-3) BJ (AID 658)
# In short: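 BJ human foreskin fibroblasts, 1000 cells/well, treated 16 hours at 37 °C in complete medium; caspase 3/7 activity by Caspase-Glo luminescence after 1 hr at room temperature. Normalized to DMSO and 10 uM staurosporine; AC50 from Hill fits.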
# [14] = Cellular Toxicity (caspase-3) MRC-5 (AID 659)
# In short: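 MRC-5 human normal lung fibroblasts, 1500 cells/well, treated 16 h at 37 °C in complete medium. Caspase 3/7 measured by Caspase-Glo luminescence after 1 h at room temperature. Normalized to DMSO and 10 uM staurosporine; AC50 from Hill fit.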
# [15] = Cellular Toxicity (caspase-3) SK-N-SH (AID 661)
# In short: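 Caspase 3/7 activation is measured as a luminescence increase from aminoluciferin released by substrate cleavage in SK-N-SH cells after 16 hr compound treatment; values are AC50 from concentration-response curves.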
# [16] = Cellular Toxicity (caspase-3) H-4-II-E (AID 663);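 also: cells exposed to compound for 16 hr before readout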
# In short: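 Rat hepatoma H-4-II-E cells (1500/well) plated 5 hr, then exposed to compound titrations for 16 hr at 37 °C. Caspase-Glo 3/7 luminescence read after 20 min at RT; data normalized to DMSO and 100 uM tamoxifen, AC50 from Hill fits.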
# [17] = biological target: Cytochrome P450 2C9 (Homo sapiens) (UniProt P11712); experiment: qHTS Assay for Inhibitors and Substrates of Cytochrome P450 2C9 (AID 883); also: nearly all actives have a fitted effect of over 60% in size
# In short: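 Signal: luciferase luminescence reporting luciferin produced by CYP2C9. Conditions: 10nM enzyme, Luciferin-H 100uM at KM, 25mM KPO4, 37C, 60 min NADPH-driven reaction. Reference: 57uM sulphaphenazole as 100% inhibition.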
# [18] = biological target: Cytochrome P450 2C19 (Homo sapiens) (UniProt P33261); experiment: qHTS Assay for Inhibitors and Substrates of Cytochrome P450 2C19 (AID 899); also: nearly all actives have a fitted effect of over 60% in size
# In short: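 Signal comes from luciferase acting on luciferin released by CYP2C19-mediated hydroxylation of Luciferin-H EGE, 10uM (KM). Assay mix: 5nM enzyme, 50mM KPO4; 60 min at 37C with NADPH regeneration. Data normalized against 57uM ketoconazole.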
# Cytochrome P450 3A4 (Homo sapiens), sequence (P08684 whole entry, looked up): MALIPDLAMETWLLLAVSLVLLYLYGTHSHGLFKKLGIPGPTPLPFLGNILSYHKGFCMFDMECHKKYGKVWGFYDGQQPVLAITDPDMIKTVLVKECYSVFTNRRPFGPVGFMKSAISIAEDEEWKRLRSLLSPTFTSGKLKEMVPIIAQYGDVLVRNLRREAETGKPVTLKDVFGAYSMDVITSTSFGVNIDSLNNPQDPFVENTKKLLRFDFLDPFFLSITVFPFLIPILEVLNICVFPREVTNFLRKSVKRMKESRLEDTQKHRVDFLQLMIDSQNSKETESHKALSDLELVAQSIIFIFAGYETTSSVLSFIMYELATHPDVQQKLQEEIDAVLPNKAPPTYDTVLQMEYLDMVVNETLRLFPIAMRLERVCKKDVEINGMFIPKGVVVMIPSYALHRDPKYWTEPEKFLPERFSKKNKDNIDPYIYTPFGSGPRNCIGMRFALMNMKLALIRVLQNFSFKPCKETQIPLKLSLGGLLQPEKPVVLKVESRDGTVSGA
# 3',5'-cyclic-AMP phosphodiesterase 4B (Homo sapiens), sequence (Q07343 whole entry, looked up): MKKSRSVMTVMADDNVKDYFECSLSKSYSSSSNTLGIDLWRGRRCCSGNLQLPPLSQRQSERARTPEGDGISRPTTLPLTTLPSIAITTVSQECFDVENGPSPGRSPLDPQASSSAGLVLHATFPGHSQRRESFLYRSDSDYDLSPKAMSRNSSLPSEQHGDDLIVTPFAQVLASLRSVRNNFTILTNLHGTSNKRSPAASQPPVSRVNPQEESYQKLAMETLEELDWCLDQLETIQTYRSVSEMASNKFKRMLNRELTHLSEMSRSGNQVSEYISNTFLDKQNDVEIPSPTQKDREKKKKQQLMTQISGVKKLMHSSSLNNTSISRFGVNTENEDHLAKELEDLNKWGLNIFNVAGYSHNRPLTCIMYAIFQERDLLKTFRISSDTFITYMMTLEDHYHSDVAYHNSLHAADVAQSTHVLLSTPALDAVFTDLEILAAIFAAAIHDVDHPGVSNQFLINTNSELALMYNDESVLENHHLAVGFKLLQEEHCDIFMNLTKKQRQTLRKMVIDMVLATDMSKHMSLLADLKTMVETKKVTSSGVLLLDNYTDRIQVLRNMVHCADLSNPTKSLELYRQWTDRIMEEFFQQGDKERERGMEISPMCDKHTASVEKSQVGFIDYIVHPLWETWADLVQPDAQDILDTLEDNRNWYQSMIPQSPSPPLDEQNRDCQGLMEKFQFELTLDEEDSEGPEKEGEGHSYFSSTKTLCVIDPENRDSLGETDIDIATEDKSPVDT
# Cytochrome P450 2C9 (Homo sapiens), sequence (P11712 whole entry, looked up): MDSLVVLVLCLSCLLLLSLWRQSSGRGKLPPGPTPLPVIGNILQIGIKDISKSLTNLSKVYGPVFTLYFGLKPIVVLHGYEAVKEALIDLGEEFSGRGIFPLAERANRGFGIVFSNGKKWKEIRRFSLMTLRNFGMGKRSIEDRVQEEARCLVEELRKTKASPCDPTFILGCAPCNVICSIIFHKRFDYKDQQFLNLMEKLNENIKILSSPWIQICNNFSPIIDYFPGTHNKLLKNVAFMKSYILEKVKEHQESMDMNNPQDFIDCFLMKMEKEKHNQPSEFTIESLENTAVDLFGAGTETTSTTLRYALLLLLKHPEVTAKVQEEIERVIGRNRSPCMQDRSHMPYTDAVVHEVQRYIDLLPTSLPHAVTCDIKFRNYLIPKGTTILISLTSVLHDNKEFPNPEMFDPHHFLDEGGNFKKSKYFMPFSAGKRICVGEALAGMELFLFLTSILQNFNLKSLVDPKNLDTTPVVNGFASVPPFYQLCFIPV
# Cytochrome P450 2C19 (Homo sapiens), sequence (P33261 whole entry, looked up): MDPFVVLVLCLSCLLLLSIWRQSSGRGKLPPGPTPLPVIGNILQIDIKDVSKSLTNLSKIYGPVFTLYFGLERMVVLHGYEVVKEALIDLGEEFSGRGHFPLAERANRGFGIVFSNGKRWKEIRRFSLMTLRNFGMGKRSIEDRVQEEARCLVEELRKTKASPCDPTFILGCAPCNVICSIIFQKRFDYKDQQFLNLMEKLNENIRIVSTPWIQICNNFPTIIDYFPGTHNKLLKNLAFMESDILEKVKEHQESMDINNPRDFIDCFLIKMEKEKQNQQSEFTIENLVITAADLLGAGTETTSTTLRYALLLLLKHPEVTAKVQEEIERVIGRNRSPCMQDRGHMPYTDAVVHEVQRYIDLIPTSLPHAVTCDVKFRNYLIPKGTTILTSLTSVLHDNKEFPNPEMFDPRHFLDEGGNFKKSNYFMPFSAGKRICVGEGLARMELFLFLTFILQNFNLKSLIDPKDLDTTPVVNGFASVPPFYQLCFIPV
smiles,measurement,setting,value
CC(=O)N[C@@H](CC(=O)O)C(=O)N[C@@H](CCC(=O)O)C(=O)O (Ac-Asp-Glu-OH),outcome,[1],inactive
O=CCCCC=O,Potency,[2],6.31 µM (active)
same,outcome,[3],inactive
same,outcome,[4],inactive
same,outcome,[5],inactive
same,outcome,[6],inactive
same,outcome,[7],inactive
same,outcome,[8],inactive
same,outcome,[9],inactive
same,Potency,[10],inactive
C=CCSSSCC=C,outcome,[11],inactive
CC1=C(/C=C/C(C)=C/C=C/C(C)=C/C=C/C=C(C)/C=C/C=C(C)/C=C/C2=C(C)C(=O)CCC2(C)C)C(C)(C)CCC1=O,Potency,[10],inactive
CC(O)CO (configuration not stated),outcome,[12],inactive
same,caspase-3 activation,[2],1.29% and 0.367%
same,outcome,[3],inactive
same,outcome,[4],inactive
same,outcome,[13],inactive
same,outcome,[14],inactive
same,outcome,[5],inactive
same,outcome,[15],inactive
same,outcome,[16],inactive
same,outcome,[6],inactive
same,outcome,[7],inactive
same,outcome,[8],inactive
same,outcome,[9],inactive
same,Potency,[10],inactive
Oc1cc(O)c2c(c1)OC(c1ccc(O)c(O)c1)C(O)C2 (configuration not stated),Potency,[10],inactive
CC(Cc1ccc(O)c(O)c1)C(C)Cc1ccc(O)c(O)c1 (configuration not stated),Potency,[10],12.6 µM (active)
same,outcome,[11],inactive
CCOC(C)=O,outcome,[12],inactive
same,caspase-3 activation,[2],-0.547%
same,outcome,[3],inactive
same,outcome,[4],inactive
same,outcome,[13],inactive
same,outcome,[14],inactive
same,outcome,[5],inactive
same,outcome,[15],inactive
same,outcome,[16],inactive
same,outcome,[6],inactive
same,outcome,[7],inactive
same,outcome,[8],inactive
same,outcome,[9],inactive
same,Potency,[10],inactive
O=C(O)CN(CCN(CC(=O)O)CC(=O)O)CC(=O)O,Potency,[10],inactive
CC(C)(C)NC(=O)[C@@H]1C[C@@H]2CCCC[C@@H]2CN1C[C@@H](O)[C@H](Cc1ccccc1)NC(=O)[C@H](CC(N)=O)NC(=O)c1ccc2ccccc2n1,caspase-3 activation,[2],116% (active)
same,outcome,[5],inactive
same,outcome,[7],inactive
same,outcome,[8],inactive
same,outcome,[9],inactive
Cc1c(C)c2c(c(C)c1O)CC[C@@](C)(CCC[C@H](C)CCC[C@H](C)CCCC(C)C)O2,Potency,[10],inactive
C[C@@H]1CCC2[C@@H](C)[C@@H](O)O[C@@H]3O[C@@]4(C)CC[C@@H]1[C@@]23OO4 (some centres not stated),outcome,[11],inactive
CC1=C(/C=C/C(C)=C/C=C/C(C)=C/C=C/C=C(C)/C=C/C=C(C)/C=C/C2=C(C)CCCC2(C)C)C(C)(C)CCC1,Potency,[10],inactive
CCCCC/C=C\C/C=C\CCCCCCCC(=O)O,outcome,[12],inactive
same,caspase-3 activation,[2],2.62%
same,outcome,[3],inactive
same,outcome,[4],inactive
same,outcome,[13],inactive
same,outcome,[14],inactive
same,outcome,[5],inactive
same,outcome,[15],inactive
same,outcome,[16],inactive
same,outcome,[6],inactive
same,outcome,[7],inactive
same,outcome,[8],inactive
same,outcome,[9],inactive
same,outcome,[11],inactive
CCCCCCCC(=O)O,outcome,[12],inactive
same,caspase-3 activation,[2],-0.427% and 1.06%
same,outcome,[3],inactive
same,outcome,[4],inactive
same,outcome,[13],inactive
same,outcome,[14],inactive
same,outcome,[5],inactive
same,outcome,[15],inactive
same,outcome,[16],inactive
same,outcome,[6],inactive
same,outcome,[7],inactive
same,outcome,[8],inactive
same,outcome,[9],inactive
same,Potency,[10],inactive
OCc1ccccc1O[C@@H]1O[C@H](CO)[C@@H](O)[C@H](O)[C@H]1O,Potency,[10],inactive
IC(I)I,outcome,[12],inactive
same,caspase-3 activation,[2],-0.0373%
same,outcome,[3],inactive
same,outcome,[4],inactive
same,outcome,[13],inactive
same,outcome,[14],inactive
same,outcome,[5],inactive
same,outcome,[15],inactive
same,outcome,[16],inactive
same,outcome,[6],inactive
same,outcome,[7],inactive
same,outcome,[8],inactive
same,outcome,[9],inactive
same,Potency,[10],inactive
CC1=C(/C=C/C(C)=C/C=C/C(C)=C/CO)C(C)(C)CCC1,outcome,[12],inactive
same,outcome,[3],inactive
same,outcome,[4],inactive
same,outcome,[13],inactive
same,outcome,[14],inactive
same,outcome,[5],inactive
same,outcome,[15],inactive
same,outcome,[16],inactive
same,outcome,[7],inactive
same,outcome,[8],inactive
same,outcome,[9],inactive
same,outcome,[11],inactive
O=c1ccn([C@@H]2O[C@H](CO)[C@@H](O)[C@H]2O)c(=O)[nH]1,Potency,[10],inactive
CC(C(=O)O)c1ccc(N2Cc3ccccc3C2=O)cc1 (configuration not stated),outcome,[11],inactive
CCN(CC)Cc1cc(Nc2ccnc3cc(Cl)ccc23)ccc1O,outcome,[17],inactive
same,Potency,[10],inactive
same,outcome,[18],inactive
Cc1cn([C@H]2C[C@H](O)[C@@H](CO)O2)c(=O)[nH]c1=O,Potency,[10],inactive
O=S(=O)(O)O,outcome,[12],inactive
same,caspase-3 activation,[2],4.57% and 0.977%
same,outcome,[3],inactive
same,outcome,[4],inactive
same,outcome,[13],inactive
same,outcome,[14],inactive
same,outcome,[5],inactive
same,outcome,[15],inactive
same,outcome,[16],inactive
same,outcome,[6],inactive
same,outcome,[7],inactive
same,outcome,[8],inactive
same,outcome,[9],inactive
same,Potency,[10],inactive
